MCF10A rereplic: DNA re-replication induction in MCF 10a cells; MCF 10A DNA re-replication, Hoechst nuclear intensity, 48 h; Potency, µM (doses to about 46.1 µM), usual class: activators; 350,000 compounds, 2.9% hits; AID 624296; also: nearly all actives have a fitted effect of over 50% in size
HT1080 IDH1KD tx: HT-1080 IDH1 knockdown cell toxicity (counter line) | AID 686971 | HT-1080 IDH1 knockdown viability, ATP luminescence, 48 h | Potency, µM (top dose mostly 46.1 µM), actives largely listed as cytotoxic | 360,000 compounds, 2% hits
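After a 2 h attachment period, IDH1KD HT-1080 cells took pin-transferred compound for 48 h at 37 °C; ATP-based luminescence after 10 min room-temperature reagent incubation reported viability.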
KB-3-1 tox: KB-3-1 parental cell cytotoxicity; KB-3-1 viability, CellTiter-Glo ATP luminescence, 72 h; Potency, µM (titrated, usually from 46.1 µM), actives largely listed as cytotoxic; 400,000 compounds, 1.4% hits; also: nearly all actives have a fitted effect of over 60% in size
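72 h, 37 °C compound treatment of KB-3-1 parental cells; CellTiter-Glo added, 10 min, luminescence read. Data corrected against DMSO-only plates and normalized before curve fitting.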
HT1080NT lethal: kills 2HG-producing HT-1080-NT fibrosarcoma cells | HT-1080-NT fibrosarcoma viability, CellTiter-Glo ATP luminescence, 48 h | Potency, µM (series often up to 46.1 µM), hits mostly cytotoxic | 360,000 compounds, 1.6% hits | AID 686970;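 also: NT is the 2HG producing partner of a matched IDH1 knockdown line; nearly all actives have a fitted effect of over 55% in size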
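Luminescent CellTiter-Glo readout after 48 hours of compound exposure at 37 degrees C defined viability of HT-1080-NT cells. Activity was normalized to DMSO wells and cell-free media wells; concentration-response curves were fitted and assigned curve classes.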
KB-V1 MDR tox: KB-V1 MDR subline cytotoxicity | KB-V1 MDR cells viability, CellTiter-Glo, 72 h | Potency, µM (series often up to 46.1 µM), hits mostly cytotoxic | 400,000 compounds, 3.4% hits | AID 1347076; also: nearly all actives have a fitted effect of over 60% in size
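qHTS viability screen in drug-selected KB-V1 MDR cells: 72 h compound treatment at 37 degrees C, ATP luminescence end point.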
SW480 rereplic: inducers of DNA re-replication in SW480 colon cancer cells. SW480 DNA re-replication, Hoechst DNA content imaging, 48 h. 340,000 compounds, 1.8% hits. Potency, µM (titrated, usually from 46.1 µM), actives largely listed as activators. AID 624297; also: nearly all actives have a fitted effect of over 55% in size
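Cells (250 per well) received 23 nL compound or DMSO by pin tool and were kept 48 hr at 37 C, 5% CO2. Nuclei were then stained with Hoechst for 40 min and scanned for DNA content.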
Hits are given with their value; – = inactive; ? = inconclusive; · = not tested or not shown; [ ] = remark or other dose. Rows were chosen to be rich in hits. Some 8% of all compounds tested hit in one or more screens of this group. Calls follow the shape of the dose curve; as a rule, active = well fitted curve in the direction sought with a large enough effect; inconclusive = small, poorly fitted or top-dose-only effect, or another doubt; inactive = no such curve, though single readings can be large; an effect the other way counts as inactive or inconclusive.

SMILES	MCF10A rereplic	HT1080 IDH1KD tx	KB-3-1 tox	HT1080NT lethal	KB-V1 MDR tox	SW480 rereplic
CCOc1cc(NS(=O)(=O)c2ccccc2)c(OCC)cc1NC(=O)c1ccco1	–	–	–	–	15µM	–
COC(=O)C1C(=O)c2c([nH]c(C(=O)OCC3CCCO3)c2C)CC1C (configuration not stated)	–	–	–	–	–	–
CCN1CCN(C(c2ccc(F)cc2)c2nnnn2Cc2cccs2)CC1 (configuration not stated)	23µM	–	–	?	–	?
COc1ccc([C@H]2CC(=O)C=C(c3ccccc3-c3ccccc3)C2)cc1	16µM	?	?	?	?	?
Cc1cc2nc(/C=C/c3nc4cc(C)c(C)cc4[nH]3)[nH]c2cc1C	?	–	–	–	–	23µM
COCCNC(=O)CSc1nc2ccccc2c2nc(C)nn12	–	–	–	–	–	–
C=CCn1c(SCC(=O)N(CCC)C2CCS(=O)(=O)C2)nnc1-c1ccccc1OC (configuration not stated)	–	–	–	–	–	–
CC(C)(C)C(=O)/C(C#N)=C/c1cccs1	–	–	–	–	–	–
Nc1cccc2[nH]cnc12	·	·	–	·	–	·
CC12CC3CC(C)(C1)CC(C(=O)NC(=S)N1CCOCC1)(C3)C2	–	–	–	11µM	–	–
O=C(Nc1ccc(N2CCOCC2)c(Cl)c1)c1ccc([N+](=O)[O-])o1	?	4.6µM	–	6.5µM	–	–
CN(C)CCCN(C(=O)CCOc1ccccc1)c1nc2c(F)cccc2s1	?	7.31µM	?	14.6µM	–	?
COc1ccc2[nH]c(-c3cccc(F)c3)cc(=O)c2c1	1.3µM	0.517µM	0.411µM	?	?	0.731µM
CCOC(=O)NC(=O)/C(C#N)=N\Nc1ccc(Cl)cc1	–	–	–	–	–	–
C=CCSc1n[nH]c(-c2ccc(OCCC)cc2)n1	–	8.9µM	–	7.1µM	–	?
COc1cc(OC)cc(C(=O)Nc2ccc(NC(=O)c3ccco3)c(C)c2)c1	–	23.1µM	–	?	?	–
CCC(=O)Nc1ccc(N2CCN(C(=O)c3cccs3)CC2)cc1	–	–	–	–	–	–
CC1CC(C)CN(C(=O)c2ccc(NC(=O)c3ccc(=O)[nH]c3)cc2)C1 (configuration not stated)	–	–	–	–	–	–
Cc1ccc(/C=C/C(=O)N2CCCC(C)C2)cc1 (configuration not stated)	?	–	–	–	16µM	–
Cc1ccc(S(=O)(=O)NC(=O)NCc2ccco2)cc1	–	–	?	–	–	–
CCOC(=O)CNC(=O)c1sc2ncnc(N3CCc4ccccc4C3)c2c1C	?	–	–	–	15µM	?
CN(CC1CCCN(CCc2ccc(Cl)cc2)C1)C(=O)CC(F)(F)F (configuration not stated)	–	–	–	–	–	5.8µM
CCCc1cc(NCc2ccccn2)n2nc(C)c(-c3ccccc3)c2n1	?	?	?	–	–	3.3µM
CC1(C)C(c2ccco2)=[N+]([O-])C2(CCCCC2=O)N1O (configuration not stated)	–	–	–	–	–	–
COc1ccc(S(=O)(=O)N2CCCCCC2)cc1C(=O)N(C)Cc1ccc(Cl)cc1Cl	2.06µM	?	?	?	–	–
SMILES	MCF10A rereplic	HT1080 IDH1KD tx	KB-3-1 tox	HT1080NT lethal	KB-V1 MDR tox	SW480 rereplic
O=C1C2CCCCC2C(=O)N1c1cccc(OS(=O)(=O)c2ccccc2)c1 (configuration not stated)	–	–	–	–	–	–
Cc1ccc2cc(C#N)c(N3CCCN(C(=O)C4CCCO4)CC3)nc2c1C (configuration not stated)	21µM	–	–	–	?	–
Cc1ccc(C(=O)OCC(=O)Nc2c(C)n(C)n(-c3ccccc3)c2=O)cc1[N+](=O)[O-]	–	–	–	–	–	–
Nc1[nH]c(=O)[nH]c(=O)c1N=Cc1ccccc1	–	?	–	–	?	–
COc1cccc(C2=NOC(C(=O)NCc3ccco3)C2)c1 (configuration not stated)	4.1µM	?	23µM	?	21µM	?
COC(=O)c1cn(NC(=O)c2cc([N+](=O)[O-])ccc2F)c(=O)c2ccccc12	4.61µM	9.2µM	?	?	11.6µM	?
O=C1[C@H]2[C@@H](C(=O)N1c1cc(Cl)cc(Cl)c1)[C@]1(C(=O)Nc3ccccc31)N1CCC[C@@H]21	–	?	–	–	14.6µM	–
Cc1cc(C)cc(N2C(=O)CSC23C(=O)N(CC(N)=O)c2ccccc23)c1 (configuration not stated)	·	·	–	·	–	·
COc1ccc(NC(=O)CSc2ccc(-c3ccco3)nn2)cc1OC	–	–	–	–	?	–
COc1ccccc1CNC(=O)C1CCN(S(=O)(=O)c2ccc3c(c2)NC(=O)CO3)CC1	–	–	–	–	–	–
COc1ccc2sc(N(CCCN(C)C)C(=O)c3ccc(S(=O)(=O)N(C)Cc4ccccc4)cc3)nc2c1	–	–	?	–	?	–
Cc1cc(C)c(S(=O)(=O)Nc2cc(SCC(=O)O)c(O)c3ccccc23)cc1C	?	21µM	?	–	?	?
Cc1ccnc2c1ccc1c(C)ccnc12	–	14.6µM	?	13µM	?	–
CN(C)CCNC(=O)C1Cc2c(-c3ccccc3Oc3ccccc3)ccnc2O1 (configuration not stated)	·	23µM	–	?	–	·
O=C(Nc1ccc2c(c1)OCO2)C1CCN(S(=O)(=O)c2ccc3c(c2)OCCO3)CC1	–	–	–	–	?	–
CC(C)(C)c1csc(NC(=O)c2ccccc2O)n1	?	?	?	?	?	–[9.22 µM]
N#Cc1cccc(Nc2c3c(nc4ccccc24)CCC3)c1	?	?	–	–	–	–
CCOC(=O)Cc1csc(NC(=O)CCc2ccc(S(=O)(=O)N3CCOCC3)cc2)n1	?	–	–	–	–	23.1µM
COc1cccc(NC(=O)c2ccc(CN3CCc4ccccc4C3)cc2)c1	?	–	–	–	–	–
COc1ccc(C(=O)CCC(=O)Nc2ccc(N3CCCCC3)cc2)cc1OC	–	–	–	–	–	–

Compound activity (PubChem)
